# The supplement of paper PMC9492666
# Where a name gives a salt, the structure may show the parent alone.
# Assays:
# [1] = test system: HCC1937; test: relative cell viability, compound + RSL3, vs DMSO (fraction of DMSO control); higher = less growth inhibition; conditions: 72 h
# [2] = test system: MDA-MB-231; test: as above; conditions: 72 h
# 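Note: breast cancer cell viability read out with the CCK-8 kit after co-treatment of each compound with the ferroptosis inducer RSL3.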
SMILES,relative cell viability [1],relative cell viability [2]
C[C@@H](Nc1nc(N[C@H](C)C(F)(F)F)nc(-c2cccc(Cl)n2)n1)C(F)(F)F [Vorasidenib] + COC(=O)c1ccc([C@H]2c3[nH]c4ccccc4c3C[C@H](C(=O)OC)N2C(=O)CCl)cc1 [RSL3],0.409,0.595
N[C@@H](Cc1c[nH]cn1)C(=O)O [histidine] + COC(=O)c1ccc([C@H]2c3[nH]c4ccccc4c3C[C@H](C(=O)OC)N2C(=O)CCl)cc1 [RSL3],0.622,0.673
"Cc1cc(=O)oc2c(O)c(O)ccc12 [7,8-Dihydroxy-4-methylcoumarin] + COC(=O)c1ccc([C@H]2c3[nH]c4ccccc4c3C[C@H](C(=O)OC)N2C(=O)CCl)cc1 [RSL3]",0.539,0.7
NC(N)=NN=Cc1cccc(Cl)c1Cl [Raphin1] + COC(=O)c1ccc([C@H]2c3[nH]c4ccccc4c3C[C@H](C(=O)OC)N2C(=O)CCl)cc1 [RSL3],0.289,0.626
CS(=O)(=O)c1ccc(-c2nnc(/C=C/c3nnc(-c4ccc(C#N)cc4)o3)n2-c2ccccc2Cl)nc1 + COC(=O)c1ccc([C@H]2c3[nH]c4ccccc4c3C[C@H](C(=O)OC)N2C(=O)CCl)cc1 [RSL3],0.508,0.502
Oc1ccc(/C=C/c2cc(O)cc(O)c2)cc1 [Resveratrol] + COC(=O)c1ccc([C@H]2c3[nH]c4ccccc4c3C[C@H](C(=O)OC)N2C(=O)CCl)cc1 [RSL3],0.63,0.508
Cc1ccc(CN(CC(O)COc2cccc3[nH]ccc23)C(C)(C)C)cc1 (configuration not stated) + COC(=O)c1ccc([C@H]2c3[nH]c4ccccc4c3C[C@H](C(=O)OC)N2C(=O)CCl)cc1 [RSL3],0.357,0.804
Cc1nc(Nc2cnn(C3CCNCC3)c2)nc2c1N(C)C(=O)c1cc3ccccc3cc1N2C + COC(=O)c1ccc([C@H]2c3[nH]c4ccccc4c3C[C@H](C(=O)OC)N2C(=O)CCl)cc1 [RSL3],0.31,0.287
COc1c(/C=C/C(=O)c2ccc(O)cc2)ccc(O)c1CC=C(C)C + COC(=O)c1ccc([C@H]2c3[nH]c4ccccc4c3C[C@H](C(=O)OC)N2C(=O)CCl)cc1 [RSL3],0.579,0.585
Nc1ccc(C(=O)O)c(O)c1 [Aminopar] + COC(=O)c1ccc([C@H]2c3[nH]c4ccccc4c3C[C@H](C(=O)OC)N2C(=O)CCl)cc1 [RSL3],0.822,0.662
C[C@H]1N=C(N(C)C)N=C(N)N1 [Imeglimin hydrochloride] + COC(=O)c1ccc([C@H]2c3[nH]c4ccccc4c3C[C@H](C(=O)OC)N2C(=O)CCl)cc1 [RSL3],0.504,0.647
CCc1c(-c2ccccc2)c(-c2ccccc2)nn1-c1ccccc1-c1cccc(OCC(=O)O)c1 + COC(=O)c1ccc([C@H]2c3[nH]c4ccccc4c3C[C@H](C(=O)OC)N2C(=O)CCl)cc1 [RSL3],0.503,0.741
Cc1cnc(C(=O)NCCc2ccc(S(=O)(=O)NC(=O)NC3CCCCC3)cc2)cn1 [Glipizide] + COC(=O)c1ccc([C@H]2c3[nH]c4ccccc4c3C[C@H](C(=O)OC)N2C(=O)CCl)cc1 [RSL3],0.597,0.484
COc1ccc([C@@H]2OC[C@H]3[C@@H]2CO[C@@H]3c2ccc(O[C@@H]3O[C@H](CO)[C@@H](O)[C@H](O)[C@H]3O)c(OC)c2)cc1OC [Forsythin] + COC(=O)c1ccc([C@H]2c3[nH]c4ccccc4c3C[C@H](C(=O)OC)N2C(=O)CCl)cc1 [RSL3],0.731,0.664
Nc1ccc(O)c(C(=O)O)c1 [Mesalamine] + COC(=O)c1ccc([C@H]2c3[nH]c4ccccc4c3C[C@H](C(=O)OC)N2C(=O)CCl)cc1 [RSL3],0.635,0.592
CC1(C)CC[C@]2(C(=O)O[C@@H]3O[C@H](CO)[C@@H](O)[C@H](O)[C@H]3O)CC[C@]3(C)C(=CC[C@@H]4[C@@]5(C)CC[C@H](O[C@@H]6O[C@H](C(=O)O)[C@@H](O)[C@H](O)[C@H]6O[C@@H]6O[C@H](CO)[C@@H](O)[C@H](O)[C@H]6O)C(C)(C)[C@@H]5CC[C@]43C)[C@@H]2C1 [Ginsenoside Ro] + COC(=O)c1ccc([C@H]2c3[nH]c4ccccc4c3C[C@H](C(=O)OC)N2C(=O)CCl)cc1 [RSL3],0.375,0.478
O=C(O)c1cccc(N=Nc2c(O)[nH]c3ccc(S(=O)(=O)NCc4ccc(F)cc4)cc23)c1 + COC(=O)c1ccc([C@H]2c3[nH]c4ccccc4c3C[C@H](C(=O)OC)N2C(=O)CCl)cc1 [RSL3],0.516,0.611
COC(=O)c1sccc1S(=O)(=O)Nc1ccc(Nc2ccccc2)cc1OC + COC(=O)c1ccc([C@H]2c3[nH]c4ccccc4c3C[C@H](C(=O)OC)N2C(=O)CCl)cc1 [RSL3],0.347,0.542

SMILES,relative cell viability [1],relative cell viability [2]
O=C(CN1CCN(C(=O)c2ccco2)CC1)Nc1cc(C(F)(F)F)ccc1Cl + COC(=O)c1ccc([C@H]2c3[nH]c4ccccc4c3C[C@H](C(=O)OC)N2C(=O)CCl)cc1 [RSL3],0.268,0.373
O=C1C(SCCO)=C(SCCO)C(=O)c2ccccc21 + COC(=O)c1ccc([C@H]2c3[nH]c4ccccc4c3C[C@H](C(=O)OC)N2C(=O)CCl)cc1 [RSL3],0.388,0.925
CCC1C(O)C2C3CCC(C(C)CCO)C3(C)CCC2C2(C)CCC(O)CC12 (configuration not stated) + COC(=O)c1ccc([C@H]2c3[nH]c4ccccc4c3C[C@H](C(=O)OC)N2C(=O)CCl)cc1 [RSL3],0.399,0.364
CC(C)=CCC[C@](C)(O[C@@H]1O[C@H](CO)[C@@H](O)[C@H](O)[C@H]1O)[C@H]1CC[C@]2(C)[C@@H]1[C@H](O)C[C@@H]1[C@@]3(C)CC[C@H](O[C@@H]4O[C@H](CO)[C@@H](O)[C@H](O)[C@H]4O[C@@H]4O[C@H](CO)[C@@H](O)[C@H](O)[C@H]4O)C(C)(C)[C@@H]3CC[C@]12C [Ginsenoside Rd] + COC(=O)c1ccc([C@H]2c3[nH]c4ccccc4c3C[C@H](C(=O)OC)N2C(=O)CCl)cc1 [RSL3],0.616,0.478
O=C(OC(C(F)(F)F)C(F)(F)F)N1CCN(Cc2ccc(C(F)(F)F)cc2N2CCCC2)CC1 + COC(=O)c1ccc([C@H]2c3[nH]c4ccccc4c3C[C@H](C(=O)OC)N2C(=O)CCl)cc1 [RSL3],0.928,0.613
Cc1nc2ccc(NCc3cccc(C(F)(F)F)c3)cc2n(CCNC(=O)CO)c1=O + COC(=O)c1ccc([C@H]2c3[nH]c4ccccc4c3C[C@H](C(=O)OC)N2C(=O)CCl)cc1 [RSL3],0.354,0.567
OC[C@H]1O[C@@H](Oc2cc(O)cc(/C=C/c3ccc(O)cc3)c2)[C@H](O)[C@@H](O)[C@@H]1O [Polydatin] + COC(=O)c1ccc([C@H]2c3[nH]c4ccccc4c3C[C@H](C(=O)OC)N2C(=O)CCl)cc1 [RSL3],0.749,0.608
Cc1ccc(C)c(OCCCC(C)(C)C(=O)O)c1 [Gemfibrozil] + COC(=O)c1ccc([C@H]2c3[nH]c4ccccc4c3C[C@H](C(=O)OC)N2C(=O)CCl)cc1 [RSL3],0.631,0.523
Cc1cc(SCc2sc(-c3ccc(C(F)(F)F)cc3)nc2C)ccc1OCC(=O)O + COC(=O)c1ccc([C@H]2c3[nH]c4ccccc4c3C[C@H](C(=O)OC)N2C(=O)CCl)cc1 [RSL3],0.339,0.554
CCCCCCCCCCC[C@@H](C[C@@H]1OC(=O)[C@H]1CCCCCC)OC(=O)[C@H](CC(C)C)NC=O [Orlistat] + COC(=O)c1ccc([C@H]2c3[nH]c4ccccc4c3C[C@H](C(=O)OC)N2C(=O)CCl)cc1 [RSL3],0.572,0.167
COc1ccc2c(=O)c(-c3ccccc3)coc2c1 [7-Methoxyisoflavone] + COC(=O)c1ccc([C@H]2c3[nH]c4ccccc4c3C[C@H](C(=O)OC)N2C(=O)CCl)cc1 [RSL3],0.396,0.419
CCCCCCCCCCCCCCOc1ccc(C(=O)O)o1 + COC(=O)c1ccc([C@H]2c3[nH]c4ccccc4c3C[C@H](C(=O)OC)N2C(=O)CCl)cc1 [RSL3],0.613,0.673
COC(=O)CN(c1ccc(CN(c2ccc(OCc3ccc(C)cc3)c(C(=O)OC)c2)S(=O)(=O)Cc2ccccc2)cc1)S(C)(=O)=O + COC(=O)c1ccc([C@H]2c3[nH]c4ccccc4c3C[C@H](C(=O)OC)N2C(=O)CCl)cc1 [RSL3],0.538,0.626
CN(C)C(=N)NC(=N)N [Metformin] + COC(=O)c1ccc([C@H]2c3[nH]c4ccccc4c3C[C@H](C(=O)OC)N2C(=O)CCl)cc1 [RSL3],0.335,0.542
CCCCCCCCCCOc1ccc(C(=O)Nc2cc(C(=O)NCCCC)ccc2SC)cc1 + COC(=O)c1ccc([C@H]2c3[nH]c4ccccc4c3C[C@H](C(=O)OC)N2C(=O)CCl)cc1 [RSL3],0.408,0.421
COc1ccc2c(c1)c(CC(=O)O)c(C)n2C(=O)c1ccc(Cl)cc1 [Indometacin] + COC(=O)c1ccc([C@H]2c3[nH]c4ccccc4c3C[C@H](C(=O)OC)N2C(=O)CCl)cc1 [RSL3],1.01,0.61
CCCc1c(-c2ccccc2)[nH]n(-c2ccccn2)c1=O [APX-115 free base] + COC(=O)c1ccc([C@H]2c3[nH]c4ccccc4c3C[C@H](C(=O)OC)N2C(=O)CCl)cc1 [RSL3],0.412,0.415
COc1cc(F)c(C(C)C)cc1-c1ccc(C(F)(F)F)cc1CN1C(=O)O[C@H](c2cc(C(F)(F)F)cc(C(F)(F)F)c2)[C@@H]1C [Anacetrapib] + COC(=O)c1ccc([C@H]2c3[nH]c4ccccc4c3C[C@H](C(=O)OC)N2C(=O)CCl)cc1 [RSL3],0.622,0.497
